Measured values reported in PubChem BioAssay AID1240 (Sanford-Burnham Center for Chemical Genomics, 2008).
Out of some 50,000 compounds screened, about 800 (1.6%) showed an effect of 50% or more. The sample holds strong results, similar compounds and a random draw of the others, so the mix is not that of the screen.

The compounds below were run against Bcl-2-like protein 10 (Homo sapiens) (UniProt Q9HD36) (assay: Phenotype converters, Bcl-B/TR3 peptide binding displacement, primary biochemical FP (AID 1240;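 note: 0% = Bcl-B with tracer peptide and DMSO and 100% = tracer peptide lacking Bcl-B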)). Settings: GST-Bcl-B / FITC-TR3 peptide fluorescence polarization; stronger effect = higher value; compound at 3.75 mg/L.
Chain of Bcl-2-like protein 10 (Homo sapiens) (Q9HD36 whole entry, looked up): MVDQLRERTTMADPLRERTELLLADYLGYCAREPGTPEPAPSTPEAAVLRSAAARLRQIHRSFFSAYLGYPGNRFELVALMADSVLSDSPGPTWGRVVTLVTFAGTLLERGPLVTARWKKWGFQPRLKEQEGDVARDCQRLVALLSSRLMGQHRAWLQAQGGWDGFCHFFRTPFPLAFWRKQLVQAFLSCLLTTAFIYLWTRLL

Structure (SMILES)	displacement [%]
COc1ccc(-n2nc3cc(C)c(NC(=O)c4cc(Cl)ccc4OC)cc3n2)cc1	-5.3
CCOC(=O)C(=CNc1ccccc1C(C)C)C(=O)OCC	-7.2
COc1ccc2c(c1)cc(C(=O)NN)n2C	67.4
CCCCOc1ccc2c3c(cccc13)C(=O)c1ccccc1-2	176
COc1ccc(CN(C)C(=O)c2cccc(C(=O)N(C)Cc3ccc(OC)cc3)c2)cc1	10.7
CCCOc1cccc(C(=O)Nc2ccc3c4c(cccc24)CC3)c1	88.7
Cc1c(OCc2ccc(C(=O)O)cc2)ccc2c3c(c(=O)oc12)CCC3	8.3
CCOc1c(Br)cc(/C=C2N=C(/C=C/c3ccccc3)OC/2=O)cc1OC	105
CC1=Nc2ccccc2/C1=C\c1c(O)n(-c2ccccc2)c(=O)[nH]c1=O	-3.1
COc1ccccc1OCCn1cc(C=C2C(=O)N(C)C(=O)N(C)C2=O)c2ccccc21	3.5
O=C1ON=C(c2ccccc2)/C1=C/c1cccnc1	-9.2
COc1ccc(OC)c(/C=C2/SC(=S)N(c3ccccc3OC)C2=O)c1	-0.9
C=CCN(CC=C)C(=O)COc1ccc(Cl)cc1	-5.1
Cc1ccc(N=Cc2c(O)c([N+](=O)[O-])cc3oc4c(c23)CCCC4)cc1C	-1.4
COc1ccc(NC(=O)CN2C(=O)/C(=C/c3cccc(Br)c3)SC2=S)cc1	11.6
O=c1[nH]c(/C=C/c2ccccc2)c([N+](=O)[O-])c(=O)[nH]1	18.1
Cc1cccc(N2C(=O)/C(=C/c3ccc(N(C)C)cc3)SC2=S)c1	-5.4
O=C(CCN1C(=O)c2ccccc2C1=O)Nc1ccccc1C(=O)N1CCOCC1	10
COc1cccc(/C=C2/SC(=S)N(CCC(=O)Nc3c(C)n(C)n(-c4ccccc4)c3=O)C2=O)c1	7.7
CC(=O)Oc1ccc2c(c1)oc(=O)c1c3cc(OC(C)=O)c(OC(C)=O)cc3oc21	12.7
CCOc1ccc(NC(=O)/C=C/c2ccc(Cl)cc2)cc1	10.1
CSc1nc(-c2ccccc2)nc2[nH]c(-c3ccccc3)cc(=O)c12	44.4
Cc1cc2nc(-c3ccc(C)c(NC(=O)/C=C/c4ccco4)c3)oc2cc1C	-5.3
Cc1cc(Cl)ccc1OCC(=O)Nc1sc(C)c(C)c1C(N)=O	79.1
COc1cc(/C=C2/SC(=S)N(C)C2=O)ccc1OCc1cccc2ccccc12	6.6
COc1ccc(-n2nc3cc(C)c(NC(=O)c4cc5ccccc5o4)cc3n2)cc1	2.4
CC(=O)NC1=NC(=O)/C(=C\C=Cc2ccccc2)S1	-42.4
N#Cc1c(/N=C\c2ccc(N3CCOCC3)c([N+](=O)[O-])c2)sc2c1CCCC2	81.3
